SARS PLpro yeast: inhibitors of SARS-CoV papain-like protease in yeast; S. cerevisiae expressing SARS-CoV PLpro, growth rescue; Potency, µM (series often up to 32.9 µM), for the others: at the highest dose activity, positive = growth rescue, most hits filed as activators; 0.19% of 330,000 active; note: potency is the fitted concentration of half-maximal effect; 0% is about no effect; nearly all actives have a fitted effect of over 55% in size
NS1 function inh: influenza NS1 inhibition; Potency, µM (series often up to 46.1 µM), inactives show at the top dose activity, positive = more growth; 0.4% of 270,000 active; AID 2326; note: potency is the fitted concentration of half-maximal effect; actives are rising curves; nearly all actives have a fitted effect of over 50% in size
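Compounds were scored for reversing the slow growth caused by influenza A NS1 in S. cerevisiae, measured by optical density at 600 nm. Assay medium contained 2% galactose at pH 6.0; NS1-free yeast of the same strain were the positive control.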
CHX counter: counter-screen for Shiga toxin inhibitors: cycloheximide protein synthesis inhibition; cell reporter, cycloheximide protein synthesis inhibition counterscreen; max response, %; 12% of 300,000 active; in the data active = max response mostly above about 13%, no sharp cut-off; inactive = mostly below about 14%; note: read at 38.3 µM for the half of the compounds with a filed dose; 0% is about no effect
Shiga toxin inh: Shiga toxin inhibition | Vero cells, Shiga toxin protein synthesis inhibition reporter | inhibition, % at 38.7 µM | 9.2% of 290,000 active; in the data active = inhibition mostly above about 28%, no sharp cut-off; inactive = mostly below about 43%; note: 0% is about no effect
An asterisk follows results filed as active; ? = inconclusive; · = not tested or not shown; + = active, no number. Rows were chosen to be rich in hits. Some 12% of all compounds tested hit in one or more screens of this group. Unless noted, calls come from the whole dose curve.

SMILES	SARS PLpro yeast	NS1 function inh	CHX counter	Shiga toxin inh
COCCNS(=O)(=O)c1cc2[nH]c3c(c2cc1C)C(=O)CC(C)(C)C3	1%	-1%	-4	-8
Cc1ccc(NC(=O)c2cncc(Br)c2)nc1	-7%	-12%	28*	79*
O=C(N/N=C\c1ccc2c(c1)OCO2)c1cncc(Br)c1	2%	-12%	23*	60*
CCC(=O)NC(c1cccs1)c1cc([N+](=O)[O-])c2cccnc2c1OC (stereo not drawn)	-1%	·	·	·
Clc1c(-c2nnc3n2CCC3)sc2ccccc12	-10%	-4%	15*	50
O=C(C1CCN(S(=O)(=O)c2ccc(Br)s2)CC1)N1CCCCC1	0%	13%	-1	-3
COc1ccc(OC)c(NC(=O)COC(=O)Cn2nnc(-c3ccccc3)n2)c1	8%	·	·	·
CSc1nsc(SCC(=O)Nc2ccccn2)n1	4%	-6%	23*	42*
C/C(CC(=O)Nc1ccccn1)=N\NC(=O)c1ccccc1	-9%	0%	30*	21
CC(=O)Nc1ccc(-c2nc3cc(Cl)ccc3o2)cc1	0%	-21%	52*	109*
O=C(CCOc1ccccc1)Nc1ccccc1[N+](=O)[O-]	-4%	·	27*	54
CC(C)c1ccc(NC(=O)Cc2cn(C)c3ccccc23)cc1	-3%	·	14*	21
Cc1oc(-c2ccc(-c3ccccc3)cc2)nc1CN1CCN(CC(=O)N(C)C)CC1	0%	-3%	52*	108*
O=C(OCC(=O)N1CCc2ccccc21)C1=COCCO1	-3%	3%	37*	56*
CNC(=O)COC(=O)Cc1ccc(Cl)cc1	-3%	-6%	-1	1
O=C(CN1CCN(c2ccccc2O)CC1)Nc1ccc2c(c1)CCC2	13%	-2%	-1	-10
COCC(=O)Nc1cc(C(=O)NCCc2ccccc2)ccc1Cl	-20%	-10%	86*	74*
O=C(Nc1nc2ccc(F)cc2s1)Oc1ccccc1	-8%	-9%	9	34
O=C(N[C@@H](Cc1ccccc1)C(=O)OCc1ccccc1)c1nc[nH]c1C(=O)NCc1ccccc1	0%	?	3	-14
CC(O)/C=C/c1ccc2ccccc2n1 (stereo not drawn)	-8%	-35%	23*	33*
O=c1c2cc(NC(=S)NC3CCCC3)ccc2nc2n1CCCCC2	-8%	·	30*	38
Cc1ccc(C(=O)Oc2ccc(/C=N/NC(N)=O)cc2)cc1	4%	·	19	3
COc1ccc(-c2nn(-c3ccccc3)cc2/C=N/Nc2ccc(Cl)c(C(=O)O)c2)cc1OC	-1%	9%	19*	72*
Cc1ccc(SCCN)cc1C	-6%	·	10	-6
O=C(NC(=S)Nc1nc2ccccc2s1)c1cccs1	-3%	-6%	82*	74*
SMILES	SARS PLpro yeast	NS1 function inh	CHX counter	Shiga toxin inh
O=C(CCCc1c[nH]c2ccccc12)Nc1ncccc1O	4%	-11%	-3	20
COc1ccc(CNC(=O)c2ccc(=O)oc2)cc1OC	4%	8%	-12	-11
COc1cccc(C(=O)N(C)c2nnc(-c3ccncc3)s2)c1	3%	0%	6	14
COc1cccc(OCc2cc(C(=O)N(C)Cc3nc4ccccc4[nH]3)no2)c1	-3%	-10%	38*	125*
O=c1cc(-c2ccccc2)[nH]n1-c1ccc([N+](=O)[O-])cc1	-20%	-79%	35*	71*
O=C(Oc1ccc(F)cc1C(=O)/C=C/c1cccs1)c1cccc([N+](=O)[O-])c1	-37%	-9%	17	49*
COc1ccccc1C(=O)Nc1ccc(Cc2ccncc2)cc1	-12%	-20%	13*	-3
COc1cccc(C(=O)NCCSc2ccc(C)cc2)c1	-7%	-32%	21*	19
CCOC(=O)c1ccc(NCc2ccc3c(c2)OCO3)cc1	-13%	-40%	35*	66*
NS(=O)(=O)c1ccc(N/N=C/c2cn(-c3ccccc3)nc2-c2cccs2)cc1	-22%	?	9.3*	39*
Cc1ccnc(N2CCC(C(=O)Nc3ccc4c(c3)OCCO4)CC2)n1	-1%	-10%	4	17
Cc1n[nH]c(C)c1CCC(=O)N/N=C/c1cccs1	1%	1%	4	20
CC(C)(O)C#Cc1ccc(C(=O)NC2CCCCC2)s1	0%	-2%	27*	74*
COc1ccc(NC(=O)NCc2ccc3c(c2)OCO3)cc1	-2%	1%	2	7
CCC(=O)Oc1ccc2c(c1)OC1(OC(C)=O)OC(C)CC1=C2C (stereo not drawn)	-1%	-6%	2	-4
CN(C)S(=O)(=O)c1ccc(C(=O)Nc2ccc3ncccc3c2)cc1	-2%	1%	32*	41*
O=C1/C(=C\c2cccs2)N=C(c2cccs2)N1Nc1ccccc1	-15%	5%	14	52
COCCNc1nc(-c2cc3ccccc3o2)cs1	-15%	-1%	83*	74*
CCCCCCSc1nsc(NC(=O)CC(C)C)n1	-4%	-25%	27*	37*
c1ccc(NCc2nc3ccccc3n2CCOc2ccccc2)cc1	-56%	-8%	16*	+
O=C(Nc1ccc2c(c1)OCCO2)C1CCN(C(=O)c2ccc(F)cc2)CC1	-2%	-14%	31*	109*
Cn1nc(-c2ccc(Cl)cc2)cc1NC(=O)Nc1ccccc1	-2%	2%	31*	66*
C/C(=N\NC(=O)c1cccs1)c1cccnc1	2%	·	17	72
COC(=O)[C@@H](Cc1ccccc1)NC(=O)[C@H]1CCC(=O)N1C(=O)OCc1ccccc1	-11%	2%	-4	-7
COCCn1c(C)cc(/C=C(\C#N)C(=O)OCC(=O)Nc2ccc(S(N)(=O)=O)cc2)c1C	1%	·	·	·
SMILES	SARS PLpro yeast	NS1 function inh	CHX counter	Shiga toxin inh
CC(C)(C)C(=O)N1CCN(C(=O)c2ccco2)CC1	-7%	1%	-3	3
O=C(Cc1ccc(Cl)cc1)Nc1ccc(NC(=O)c2cccs2)cc1	-1%	·	-5	-4
Cc1nc2ccc(N)cc2s1	0%	-14%	-1	-3
O=C(O)CC(NNC(=O)c1ccccc1)C(=O)Nc1cccc([N+](=O)[O-])c1 (stereo not drawn)	2%	3%	23*	72*
CCO[C@H]1OC(C(=O)N2CCOCC2)=C[C@@H](C2CC2)[C@@H]1CCCO	-2%	2%	-3	-18
O=C(Nc1ccccc1)Oc1ccccc1N1CCOCC1	1%	8%	13	19
Cn1c(-c2csc(-c3ccccc3)n2)n[nH]c1=S	2%	3%	16*	25
CNC(=O)/C(=C\c1ccc2c(c1)OCO2)NC(=O)c1ccc(Br)cc1	1%	8%	-3	-5
CN(CCC1CCCCO1)C(=O)CCc1nnc(C2CCCCC2)o1 (stereo not drawn)	1%	1%	31*	40*
Cc1cc2nc3n(c2cc1C)CCCN3	-4%	-31%	7	-13
CC1CCN(C(=O)COC(=O)C2CCN(S(=O)(=O)c3ccc4c(c3)OCCO4)CC2)CC1	0%	·	·	·
O=C(Nc1cccc(S(=O)(=O)N2CCCC2)c1)c1ccc(Cl)nc1	2%	·	·	·

Source: PubChem
